Molecules are shown by their SMILES. Activity calls are given as the source filed them. The calls were made as follows: active = hit-call score of the fitted dose curve at least 0.9, where 1 is the maximum; inactive = score below 0.9.

Experiment [1] is described as follows: ATG_E_Box_CIS: Attagene CIS-FACTORIAL HepG2 Assay for human Enhancer Box (E-box) (AID 2282936). The following applies: HepG2 E-box cis-reporter transcription, actives raise or lower the signal. Summed up: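 Endogenous transcription factor activity was sensed in human HepG2 liver cells through transfected cis-promoter reporter units. After 24 h of dosing, total RNA was reverse-transcribed and reporter cDNA resolved by capillary electrophoresis.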

The nature of experiment [2]: ATG_M_61_CIS: Attagene CIS-FACTORIAL HepG2 Assay for M61 Transcription Factor (Internal Marker) (AID 2282937). Conditions: HepG2 Attagene CIS-FACTORIAL M61 internal marker reporter; actives raise or lower the signal. Put shortly:
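Background-control endpoint: HepG2 cells with cis-regulated reporter constructs, 24 h exposure, reporter mRNA detected via fluorescent primer extension and capillary electrophoresis; values from bidirectional fitting with DMSO baseline.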

Experiment [3] can be described thus: ATG_EGR_CIS: Attagene CIS-FACTORIAL HepG2 Assay for human Early Growth Response 1 (EGR1) (AID 2282938). The following applies: HepG2 Attagene CIS-FACTORIAL EGR reporter mRNA; actives raise or lower the signal. Put shortly: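 Endpoint derived by bidirectional fitting versus DMSO vehicle. Method: cis-promoter reporter units transfected into HepG2, 24 h dosing, RNA isolation, RT-PCR with 6-FAM primer extension and HpaI digestion, then capillary electrophoresis fluorescence detection.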

The nature of experiment [4]: ATG_M_19_CIS: Attagene CIS-FACTORIAL HepG2 Assay for M19 Transcription Factor (Internal Marker) (AID 2282939). The following applies: HepG2 Attagene CIS-FACTORIAL M19 internal marker reporter; actives raise or lower the signal. Summed up: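 Internal marker readout, fitted in both directions against DMSO, from HepG2 cells carrying transfected cis-element reporter constructs; RT-PCR and capillary electrophoresis of reporter mRNA after 24 h exposure.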

Experiment [5] in a line: ATG_ERE_CIS: Attagene CIS-FACTORIAL HepG2 Assay for Estrogen Response Element (ERE) (AID 2282940). Conditions: HepG2 ERE cis-reporter, Attagene RNA transcript; actives raise or lower the signal. Put shortly:
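After 24 h compound treatment, RNA from transfected HepG2 cells was reverse-transcribed, reporter cDNA PCR-amplified, FAM-labelled, HpaI-cut and resolved by capillary electrophoresis. ERE-driven cis reporter transcripts reflect endogenous factors; gain or loss scored against DMSO.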

The nature of experiment [6]: ATG_Ets_CIS: Attagene CIS-FACTORIAL HepG2 Assay for human Erythroblast Transformation Specific (ETS) (AID 2282941). Conditions: HepG2 ETS cis-reporter transcription; AC50: actives raise or lower the signal unless noted; outcome: actives raise or lower the signal unless noted. Put shortly: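 RT-PCR/capillary electrophoresis fluorescence read-out of reporter mRNA; HepG2 transient multi-reporter transfection; 24 h compound exposure; gain or loss of signal fitted bidirectionally relative to DMSO.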

Experiment [7] concerns the target Hepatocyte nuclear factor 3-beta (Homo sapiens) (UniProt Q9Y261). The experiment can be described thus: ATG_FoxA2_CIS: Attagene CIS-FACTORIAL HepG2 Assay for human Forkhead box A2 (FOXA2) (AID 2282942). Conditions: HepG2 cis-reporter transcription factor activity, 24 h; actives raise or lower the signal. Summed up: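 Measured: reporter mRNA induction or loss in HepG2 transiently carrying multiple cis-regulated reporter units, 24 h after dosing. Quantified by RT-PCR plus capillary electrophoresis, normalised to DMSO.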

Experiment [8] is described as follows: ATG_FoxO_CIS: Attagene CIS-FACTORIAL HepG2 Assay for human Forkhead box O (FoxO) (AID 2282943). The following applies: HepG2 Attagene cis-reporter, FoxO element, mRNA; actives raise or lower the signal. Summed up:
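Values reflect reporter mRNA induction or loss in HepG2 cells 24 h post-dosing, fitted bidirectionally with DMSO as negative control and baseline. Detection used RT-PCR and fluorescence capillary electrophoresis.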

The nature of experiment [9]: ATG_GATA_CIS: Attagene CIS-FACTORIAL HepG2 Assay for human GATA Binding Protein (AID 2282944). The following applies: HepG2 GATA cis-element reporter, Attagene multiplex mRNA; actives raise or lower the signal. Summed up:
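Reporter transcripts from a GATA cis-regulated unit, among multiplexed reporters in transfected HepG2 cells, were measured by RT-PCR with capillary electrophoresis after 24 h dosing. Induction or loss scored relative to DMSO.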

Experiment [10] addresses Bile acid receptor (Homo sapiens) (UniProt Q96RI1). Kind of experiment: ATG_IR1_CIS: Attagene CIS-FACTORIAL HepG2 Assay for human Nuclear Receptor Subfamily 1 Group H Member 4 (NR1H4), IR1 submotif (AID 2282946). The following applies: IR1 reporter transcription, actives raise or lower the signal. Summed up: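 Readout: reporter transcript levels by RT-PCR with fluorescent capillary electrophoresis, from HepG2 cells transiently transfected with multiplexed cis-regulated reporters and dosed 24 h. Gain- or loss-of-signal fitted versus DMSO negative control.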

The nature of experiment [11]: ATG_GRE_CIS: Attagene CIS-FACTORIAL HepG2 Assay for human Glucocorticoid Response Elements (GRE) (AID 2282947). The following applies: HepG2 GRE cis-reporter, Attagene multiplex mRNA; AC50: actives raise or lower the signal unless noted; outcome: actives raise or lower the signal unless noted. Put shortly: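 Cells (HepG2) bearing transfected cis-promoter reporter transcription units were treated with chemical for 24 hours. Reporter mRNA was measured via RT-PCR with capillary electrophoresis, and activity was fitted in both directions relative to DMSO.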

Experiment [12] can be described thus: ATG_ISRE_CIS: Attagene CIS-FACTORIAL HepG2 Assay for human Interferon Regulatory Factor 1 (IRF1) binding to an Interferon-Stimulated Response Element (ISRE) (AID 2282948). Conditions: HepG2 ISRE cis-reporter (Attagene), mRNA transcription readout; actives raise or lower the signal. Summed up: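 Read-out: fluorescent RT-PCR products resolved by capillary electrophoresis, reporting endogenous transcription factor activity via ISRE-driven reporter mRNA in transfected HepG2 cells dosed for 24 h; gain or loss fitted relative to DMSO.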

Experiment [13] can be described thus: ATG_M_32_CIS: Attagene CIS-FACTORIAL HepG2 Assay for M32 Transcription Factor (Internal Marker) (AID 2282949).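 Also: background control marker of the multiplexed CIS panel rather than a real target.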 Conditions: HepG2 Attagene cis-factorial M32 reporter, mRNA; actives raise or lower the signal. Summed up: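 HepG2 transfectants (cis-regulated reporter transcription units) dosed 24 h. Reporter mRNA by RT-PCR plus CE, analysed as gain or loss relative to DMSO.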

The nature of experiment [14]: ATG_M_06_CIS: Attagene CIS-FACTORIAL HepG2 Assay for M06 Transcription Factor (Internal Marker) (AID 2282950). The following applies: HepG2 Attagene CIS-FACTORIAL M06 internal marker reporter; actives raise or lower the signal. Summed up:
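Serves as a background control readout. Transfected HepG2 exposed to compounds for 24 h, then reporter transcripts quantified by fluorescent RT-PCR and capillary electrophoresis. Both directions fitted against DMSO baseline.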

Experiment [15] deals with Hypoxia-inducible factor 1-alpha (Homo sapiens) (UniProt Q16665). The experiment can be described thus: ATG_HIF1a_CIS: Attagene CIS-FACTORIAL HepG2 Assay for human Hypoxia Inducible Factor 1 (HIF1A) (AID 2282951). Conditions: HepG2 Attagene cis-factorial HIF1a reporter transcription; actives raise or lower the signal. Summed up: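 Dosed 24 h, transfected HepG2 cells yielded total RNA whose reporter transcripts were RT-PCR-amplified and sized by capillary electrophoresis using fluorescent labelling; DMSO defined baseline, with gain and loss of signal both fitted.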
Chain of Hypoxia-inducible factor 1-alpha (Homo sapiens) (Q16665 whole entry, looked up): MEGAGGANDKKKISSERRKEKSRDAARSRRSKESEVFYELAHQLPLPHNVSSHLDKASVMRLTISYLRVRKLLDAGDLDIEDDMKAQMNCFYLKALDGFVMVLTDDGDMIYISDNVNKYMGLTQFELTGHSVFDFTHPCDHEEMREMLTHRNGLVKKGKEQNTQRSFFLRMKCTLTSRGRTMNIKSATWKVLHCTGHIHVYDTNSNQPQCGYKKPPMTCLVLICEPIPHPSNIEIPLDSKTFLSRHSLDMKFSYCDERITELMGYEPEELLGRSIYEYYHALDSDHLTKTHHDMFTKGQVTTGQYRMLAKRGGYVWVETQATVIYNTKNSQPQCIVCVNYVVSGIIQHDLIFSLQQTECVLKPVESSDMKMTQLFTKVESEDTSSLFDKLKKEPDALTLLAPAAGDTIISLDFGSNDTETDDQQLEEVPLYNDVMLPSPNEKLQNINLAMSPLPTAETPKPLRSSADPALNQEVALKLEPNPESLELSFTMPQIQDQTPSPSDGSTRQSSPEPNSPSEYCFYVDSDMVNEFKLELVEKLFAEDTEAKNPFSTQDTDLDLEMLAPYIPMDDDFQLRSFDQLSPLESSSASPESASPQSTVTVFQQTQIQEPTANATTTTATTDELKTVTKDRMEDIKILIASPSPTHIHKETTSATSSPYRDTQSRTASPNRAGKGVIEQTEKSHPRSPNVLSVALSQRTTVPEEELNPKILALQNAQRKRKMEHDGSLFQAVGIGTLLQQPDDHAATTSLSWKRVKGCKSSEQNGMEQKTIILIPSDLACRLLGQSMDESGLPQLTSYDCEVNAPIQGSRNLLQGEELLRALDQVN

The target of experiment [16] is Hepatocyte nuclear factor 6 (Homo sapiens) (UniProt Q9UBC0). The experiment can be described thus: ATG_HNF6_CIS: Attagene CIS-FACTORIAL HepG2 Assay for human Hepatocyte Nuclear Factor 6 (HNF6) (AID 2282952). The following applies: HepG2 Attagene cis-factorial HNF6 reporter transcription; actives raise or lower the signal. Summed up:
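Using cis-element reporters in HepG2 liver cells, the assay tracks endogenous factor-driven transcription 24 h post-dosing. Signal comes from 6-FAM-labelled, HpaI-digested RT-PCR fragments, with gain or loss scored against DMSO.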

Experiment [17] has as its target Heat shock factor protein 1 (Homo sapiens) (UniProt Q00613). The experiment can be described thus: ATG_HSE_CIS: Attagene CIS-FACTORIAL HepG2 Assay for human Heat Shock Transcription Factor 1 (HSE) (AID 2282953). The following applies: HepG2 HSE cis-reporter, Attagene RNA transcription; actives raise or lower the signal. Summed up: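 Endogenous transcription factor activity in transiently transfected HepG2, read as reporter mRNA by RT-PCR with fluorescent capillary electrophoresis after 24 h. Gain or loss of signal fitted versus DMSO baseline.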

A short description of experiment [18]: ATG_MRE_CIS: Attagene CIS-FACTORIAL HepG2 Assay for human Metal Responsive Element (MRE) (AID 2282954). The following applies: HepG2 MRE cis-reporter transcription, Attagene multiplex; actives raise or lower the signal. Put shortly: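 Cells were transfected with cis-promoter reporter transcription units, then dosed for 24 h. RNA was reverse-transcribed, amplified, fluorescently labelled and resolved by capillary electrophoresis, and activity was fitted in both directions relative to DMSO.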

Experiment [19] in a line: ATG_PBREM_CIS: Attagene CIS-FACTORIAL HepG2 Assay for human Phenobarbital-responsive Enhancer Module (PBREM) (AID 2282955). The following applies: HepG2 PBREM cis-reporter, Attagene multiplexed transcription; actives raise or lower the signal. Summed up: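 Transfected liver-derived HepG2 cells exposed 24 h; PBREM reporter transcript quantified via RT-PCR and capillary electrophoresis, with activity in either direction referenced to DMSO.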

Experiment [20] is described as follows: ATG_GLI_CIS: Attagene CIS-FACTORIAL HepG2 Assay for human Zinc Finger Protein GLI1 (AID 2282945). Conditions: HepG2, Attagene cis-factorial reporter mRNA, GLI element; actives raise or lower the signal. Summed up: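 HepG2 cells transiently transfected with cis-promoter multiplexed reporter units report endogenous transcription factor activity. After 24 h chemical exposure, reporter mRNA was quantified by RT-PCR, 6-FAM labelling, HpaI digestion and capillary electrophoresis, with bidirectional fitting against DMSO.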

Chain of Hepatocyte nuclear factor 3-beta (Homo sapiens) (Q9Y261 whole entry, looked up): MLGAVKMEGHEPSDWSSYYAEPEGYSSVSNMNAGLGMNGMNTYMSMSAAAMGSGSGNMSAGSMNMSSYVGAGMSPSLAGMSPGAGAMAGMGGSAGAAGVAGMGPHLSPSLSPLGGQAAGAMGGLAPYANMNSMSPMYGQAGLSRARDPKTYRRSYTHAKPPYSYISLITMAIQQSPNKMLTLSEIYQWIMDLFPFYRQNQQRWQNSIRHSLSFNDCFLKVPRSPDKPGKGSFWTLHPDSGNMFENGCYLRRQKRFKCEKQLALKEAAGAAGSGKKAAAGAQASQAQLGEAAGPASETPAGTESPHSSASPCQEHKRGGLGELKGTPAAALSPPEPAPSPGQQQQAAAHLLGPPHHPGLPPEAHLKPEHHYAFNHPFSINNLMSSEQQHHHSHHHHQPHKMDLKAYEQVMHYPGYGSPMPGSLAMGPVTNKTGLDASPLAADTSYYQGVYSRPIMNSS
Chain of Heat shock factor protein 1 (Homo sapiens) (Q00613 whole entry, looked up): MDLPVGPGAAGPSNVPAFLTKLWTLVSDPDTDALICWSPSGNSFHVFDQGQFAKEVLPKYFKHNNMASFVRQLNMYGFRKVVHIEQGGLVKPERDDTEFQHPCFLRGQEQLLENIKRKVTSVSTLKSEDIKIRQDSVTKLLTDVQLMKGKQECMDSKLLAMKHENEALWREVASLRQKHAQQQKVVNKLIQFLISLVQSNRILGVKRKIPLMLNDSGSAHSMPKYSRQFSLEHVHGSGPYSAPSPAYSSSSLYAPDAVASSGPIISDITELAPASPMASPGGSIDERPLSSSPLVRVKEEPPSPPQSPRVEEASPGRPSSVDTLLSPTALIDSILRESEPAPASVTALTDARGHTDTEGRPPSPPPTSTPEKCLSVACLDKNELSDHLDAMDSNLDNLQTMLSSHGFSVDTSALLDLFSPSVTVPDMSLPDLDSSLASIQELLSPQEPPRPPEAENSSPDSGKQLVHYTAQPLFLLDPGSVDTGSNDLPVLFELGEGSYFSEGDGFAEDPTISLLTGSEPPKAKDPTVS
Chain of Hepatocyte nuclear factor 6 (Homo sapiens) (Q9UBC0 whole entry, looked up, the tested form may be a part): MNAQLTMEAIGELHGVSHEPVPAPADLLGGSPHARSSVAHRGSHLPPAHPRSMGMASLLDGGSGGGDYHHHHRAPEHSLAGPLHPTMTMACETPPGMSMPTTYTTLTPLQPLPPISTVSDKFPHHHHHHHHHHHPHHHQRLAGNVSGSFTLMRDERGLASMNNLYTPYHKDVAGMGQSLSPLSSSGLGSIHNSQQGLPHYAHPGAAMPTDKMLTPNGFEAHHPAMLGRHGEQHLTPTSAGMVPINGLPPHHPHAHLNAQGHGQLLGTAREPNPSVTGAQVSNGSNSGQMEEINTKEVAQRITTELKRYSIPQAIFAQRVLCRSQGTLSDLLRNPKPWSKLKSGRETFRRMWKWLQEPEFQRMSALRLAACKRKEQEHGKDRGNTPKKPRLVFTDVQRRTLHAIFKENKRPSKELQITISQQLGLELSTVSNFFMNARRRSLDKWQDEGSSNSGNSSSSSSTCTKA
Chain of Bile acid receptor (Homo sapiens) (Q96RI1 whole entry, looked up): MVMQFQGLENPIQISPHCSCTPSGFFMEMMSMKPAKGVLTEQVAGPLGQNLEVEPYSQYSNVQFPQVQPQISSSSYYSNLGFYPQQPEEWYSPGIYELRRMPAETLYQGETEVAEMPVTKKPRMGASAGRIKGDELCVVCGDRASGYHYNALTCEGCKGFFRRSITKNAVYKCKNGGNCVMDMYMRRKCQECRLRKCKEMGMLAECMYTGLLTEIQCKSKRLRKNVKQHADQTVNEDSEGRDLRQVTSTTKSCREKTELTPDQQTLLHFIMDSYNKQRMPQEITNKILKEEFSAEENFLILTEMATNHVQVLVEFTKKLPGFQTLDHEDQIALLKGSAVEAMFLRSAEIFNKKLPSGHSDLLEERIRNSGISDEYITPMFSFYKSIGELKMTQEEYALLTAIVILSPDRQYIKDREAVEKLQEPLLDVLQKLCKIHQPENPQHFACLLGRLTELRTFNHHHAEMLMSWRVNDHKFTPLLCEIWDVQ

For `COc1cc(OC)nc(NC(=O)NS(=O)(=O)Nc2ccccc2C(=O)N(C)C)n1`, the outcome in experiment [1], in experiment [2], in [3], in experiment [4], in experiment [5] and in experiment [6] was inactive. The molecule was classed as inactive in experiment [7], in [8], in [9], in experiment [10], in [11] and in experiment [12]. The call in [13], in experiment [14], in experiment [15], in experiment [16], in experiment [17] and in experiment [18] was inactive. Moreover, in [19], the outcome was inactive.

Consider `C=COC(=O)C(C)(C)CCCCCC`, for which the outcome in experiment [1], in [2], in experiment [3], in experiment [4], in [6] and in [7] was inactive. Also, the call in experiment [8], in experiment [9], in [10], in experiment [11], in experiment [13] and in experiment [14] was inactive. The molecule was classed as inactive in experiment [16], in [17], in experiment [18] and in [19]. Also, the AC50 – broadly, the midpoint of the concentration-response curve, whichever way the signal moves – is 100 µM (active) in [5] and 130 µM (active) in [15].

In the case of `NNC(=O)CCCCC(=O)NN`, the result in experiment [1], in [2], in [3], in experiment [4], in experiment [5] and in experiment [6] was inactive. Moreover, the result in experiment [7], in experiment [8], in experiment [9], in experiment [20], in experiment [10] and in experiment [11] was inactive. The call in experiment [13], in experiment [14], in experiment [15], in experiment [16], in experiment [17] and in experiment [18] was inactive. Further, the result in experiment [19] was inactive.

Consider `Cc1cc(C(=C2C=CC(=Nc3ccc(S(=O)(=O)O)cc3)C=C2)c2ccc(Nc3ccc(S(=O)(=O)O)cc3)cc2)cc(S(=O)(=O)O)c1N`, for which the outcome in experiment [1], in [2], in experiment [3], in experiment [4], in experiment [5] and in experiment [6] was inactive. For the same molecule, the call in experiment [7], in experiment [8], in experiment [9], in experiment [20], in [10] and in [11] was inactive. The outcome in experiment [12], in experiment [13], in experiment [14], in experiment [15], in experiment [16] and in experiment [17] was inactive. The result in [19] was inactive.

For the molecule `Cc1ccccc1C(OCCN(C)C)c1ccccc1` (stereo not given), the result in [1], in experiment [2], in experiment [3], in experiment [4], in [5] and in experiment [6] was inactive. Also, the outcome in [7], in [8], in experiment [9], in experiment [20], in experiment [10] and in experiment [11] was inactive. Moreover, the outcome in experiment [12], in [13], in [14], in experiment [16], in experiment [17] and in experiment [19] was inactive.

Consider `NCc1cccc(CN)c1`, for which the result in experiment [1], in experiment [2], in experiment [3], in experiment [4], in experiment [5] and in experiment [6] was inactive. Also, the molecule was called inactive in [7], in [8], in [9], in [20], in [10] and in experiment [11]. Further, the call in experiment [13], in experiment [14], in experiment [16], in experiment [17] and in experiment [19] was inactive. The AC50 in experiment [15] was 24.4 µM (active).

For the molecule `CCOC(=O)CN[C@@H](C(=O)N1CC[C@H]1C(=O)NCc1ccc(/C(N)=N/O)cc1)C1CCCCC1`, the result in [1], in experiment [2], in [3], in experiment [4], in experiment [5] and in experiment [6] was inactive. In addition, the molecule was classed as inactive in experiment [7], in [8], in [9], in [10], in experiment [11] and in experiment [12]. The molecule was called inactive in [13], in experiment [14], in experiment [15], in experiment [16], in experiment [17] and in experiment [18]. Further, the outcome in experiment [19] was inactive.

The values are drawn from PubChem BioAssay (EPA / NIEHS).
